This note sets out measurements from PubChem BioAssay AID686978 (National Center for Advancing Translational Sciences (NCATS), 2013).

Hit rate of the full screen: of about 420,000 compounds, about 64,000 (15%) were called active. About 27% were inconclusive and are not listed. Calls come from the whole dose curve; as a rule, active = well fitted inhibition curve with a large enough effect; inconclusive = small, poorly fitted or top-dose-only effect; inactive = flat fitted curve, though single readings scatter. Not all results are given here. Where a call stands in place of a potency, no number is given.
Potency is the fitted concentration of half-maximal effect.

The nature of this test: qHTS for Inhibitors of human tyrosyl-DNA phosphodiesterase 1 (TDP1): qHTS in cells in absence of CPT. Note: nearly all actives have a fitted effect of over 55% in size. The conditions noted are these: DT40 Tdp1-/- hTDP1 cells, no CPT, ATP luminescence, 48 h; activity change, negative = growth inhibition: at 46.2 µM (top of the series). The gist of the method: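 DT40 Tdp1-/-;hTDP1 cells, no CPT (DMSO vehicle only), 400 cells/well; compounds pin-transferred; ≥48 hr, 37 °C; CellTiter-Glo 30 min RT dark, luminescence read.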
As to `FC(F)(F)c1nc(-c2ccccc2)ncc1-c1nnnn1-c1ccccc1`, the Potency was 16.4 µM (active). As to `CC(=O)NCCC(=O)Nc1cc(S(=O)(=O)N2CCOCC2)ccc1N1CCOCC1`, the Potency entry is “inactive”. In the case of `Cc1cc(C)cc(-c2nnc(SCC(=O)NC3CC3)o2)c1`, the Potency result was “inactive”. Turning to `Cc1ccccc1CN1C[C@@H]2C[C@@H](c3ccc4nsnc4c3)N3CCC[C@@]23C1=O`, the Potency is 20.6 µM (active). Regarding `CCc1cccc(NC(=O)COC(=O)c2cc(=O)c3ccccc3o2)c1`, the Potency entry is “inactive”. As for `C/C(=N\N(C)C)c1ccc(OCCOc2ccc([N+](=O)[O-])cc2)cc1`, the Potency was 25.9 µM (active). Consider `Cc1nn2c(=O)cc(COC(=O)c3ccccc3NC(=O)COc3ccccc3C)nc2s1`, for which the Potency result is “inactive”.

Take `Cn1c(=O)c2cc(NC(=O)NCCc3cccs3)ccc2n1Cc1cccc(C(F)(F)F)c1`: the Potency was 23.1 µM (active). For `CSc1nc2ccccc2cc1/C=C(\C#N)c1ccc(Cl)cc1Cl`, the Potency entry is “inactive”. Turning to `CC(C)[C@H]1CC[C@@H](C)C[C@H]1O`, the Potency entry was “inactive”. For `CCOC(=O)c1nnn(CC(=O)Nc2cccc(F)c2)c1C(=O)OCC` the value was “inactive”; for `COC(=O)c1ccc(C(=O)OC)c(NC(=S)N2CCCCC2)c1`, “inactive”. For `Cc1ccc(C(=O)CS(C)(=O)=O)cc1` the value was “inactive”; for `CCc1ccnc(NC(=O)Nc2ccc(OCc3ccccc3)cc2)c1`, “inactive”; for `Cc1ccc(C(=O)Nc2ccc3[nH]c(=O)c(=O)[nH]c3c2)cc1`, “inactive”. `CCOC(=O)c1sc(NC(=O)C(CC)Sc2nccn2C)nc1C` (stereo not given): the Potency result was “inactive”.

Turning to `COc1cccc(NC(=O)CSc2nnc(C3CCCCC3)n2N)c1`, the Potency result is “inactive”. On to `O=C(NNc1ccccc1Cl)C(O)(c1cccc(C(F)(F)F)c1)c1cccc(C(F)(F)F)c1`, for which the Potency is 16.4 µM (active). For `COc1cc(SC#N)ccc1N=Cc1c(C)[nH]n(-c2ccc(C)cc2)c1=O`, the Potency was 3.66 µM (active). With `CCOc1ccc(S(=O)(=O)N(CC(=O)O)c2ccccc2)cc1`, the Potency result is “inactive”. As to `CCc1nc2sc3c(Cl)ncnc3c2c2c1CCCC2`, the Potency entry is “inactive”. For `CCCNC(=O)C1(C)CCN(C(=O)c2ccccc2OC(F)(F)F)C1` (stereo not given), the Potency entry is “inactive”.

With `CC(=O)c1ccc(N2CCN(S(=O)(=O)c3c(C)[nH]c(=O)[nH]c3=O)CC2)cc1`, the Potency result is “inactive”. To `Cc1nc2c(OCc3cccc(Cl)c3)cccn2c1N(C)CC1CC1` belongs 20.6 µM (active); to `Cc1nc2ccc(NC(=O)c3cccc(S(=O)(=O)N4CCOCC4)c3)cc2s1`, 20.6 µM (active); to `O=C(OCCN1C(=O)c2ccccc2C1=O)Oc1ccccc1`, “inactive”. For the compound `COc1ccc(C(=O)NC(=S)Nc2ccc(Cl)cn2)cc1OC`, the Potency result was “inactive”. Regarding `Cn1c(-c2ccccc2)c[n+]2c1CCCCC2`, the Potency result was “inactive”. In the case of `O=C(O)c1ccc2c(c1)C(=O)N(NC(=O)c1ccc(O)cc1)C2=O`, the Potency entry was “inactive”.

As for `CCCCCCCCCCCC(=O)O[C@H](CC(=O)O)C[N+](C)(C)C`, the Potency result is “inactive”. Turning to `CCc1ccc(NC(=O)Cn2nnc(C(=O)NCc3ccc4c(c3)OCO4)c2N)cc1`, the Potency result was “inactive”. Regarding `O=C(CN1CCOCC1)Nc1c2c(nc3c1CCC3)CCC2`, the Potency result was “inactive”. With `Cc1ccc(C(=O)N/C(=C\c2cccs2)C(=O)NCCc2ccccn2)cc1C`, the Potency result was “inactive”. Take `Cn1cccc1/C=C1\SC(=S)N(NC(=O)c2ccc(Cl)cc2)C1=O`: the Potency entry is “inactive”.

Take `CC(=O)Nc1ccc(N2C(=O)C3C4C=CC(CC4)C3C2=O)cc1` (stereo not given): the Potency entry was “inactive”.

Take `Cc1cc(C(=O)CCC(=O)NNC(=O)c2ccccc2O)c(C)s1`: the Potency result was “inactive”.

Consider `CC(=O)NCCC(=O)Nc1nc(C)c(Cc2ccc3c(c2)OCO3)s1`, for which the Potency result was “inactive”. For the compound `CC(C)CCNC(=O)Cn1c(=O)oc2cc(S(=O)(=O)N3CC(C)CC(C)C3)ccc21` (stereo not given), the Potency is 16.4 µM (active). Take `CCn1nccc1C(=O)Nc1ccc(Cl)c(Cl)c1`: the Potency entry is “inactive”. To `Cn1c(=O)[nH]c(=O)c2c1nc(Br)n2CCCCSc1nc2ccccc2o1` belongs 18.4 µM (active); to `CCc1cccc(NC(=S)N(CCN(C)C)C2CCN(C(C)C)CC2)c1`, “inactive”. `Cc1csc(OCC(=O)Nc2ccc(C)c(C)c2)n1`: the Potency entry was “inactive”.

As for `Cc1ccc(NC(=O)OCc2cncs2)cc1`, the Potency entry was “inactive”. Take `O=C(NCCSc1ccccc1)c1ccco1`: the Potency result was “inactive”.

As to `CCOc1ccc(-n2c(O)c(/C=N/Nc3nnc(C)c(=O)[nH]3)c3ccccc3c2=O)cc1`, the Potency was 0.92 µM (active). Take `CCC(=O)N1CCc2cc(S(=O)(=O)NC(Cc3ccccc3)C(=O)NCc3ccc(C)cc3)ccc21` (stereo not given): the Potency entry is “inactive”. For `CC(C)(C)C(=O)OCc1nc(-c2ccc(O)c(O)c2)cs1`, the Potency was 20.6 µM (active). Consider `Cc1ccc(Oc2nc(-c3ccccn3)nc3ccccc23)cc1`, for which the Potency is 18.4 µM (active). To `CCn1c2ccccc2c2cc(CC(N)=O)ccc21` belongs “inactive”; to `Cn1nc(-c2ccccc2)c(CO)c1Sc1ccccc1`, “inactive”; to `Nc1cccc(-c2cncc(N3CCN(Cc4ccccn4)CC3)n2)c1`, “inactive”. `S=C1Nc2cc(Cl)ccc2Sc2ccccc21`: the Potency result was “inactive”. For `Cc1ccccc1OCC(=O)NCC(=O)OCC(=O)c1ccc2ccccc2c1` the value was “inactive”; for `CCCCN(C(=O)c1ccc(C)o1)c1c(N)n(CCCC)c(=O)[nH]c1=O`, “inactive”; for `CC(=O)OCC1(O)CC23CCC4c5ccoc5CCC4(C)C2CCC1C3` (stereo not given), 14.6 µM (active). With `CCOC(=O)c1c(NC(=O)COc2cc(C)ccc2C(C)C)sc(C)c1C`, the Potency entry was “inactive”. With `Cc1ccc(N2CCN(/N=C/c3cccs3)CC2)cc1`, the Potency result is “inactive”. For `CC(=O)N1CCc2c(sc(NC(=O)CCS(=O)(=O)c3ccc(C)cc3)c2C(N)=O)C1`, the Potency entry was “inactive”. Turning to `CCOC(=O)N1CCN(C(=O)C2CCN(S(=O)(=O)c3cc(Cl)ccc3OCC)CC2)CC1`, the Potency entry was “inactive”. `CCCCn1nnnc1C1(C)CCC(=O)N1Cc1ccc(OC)c(OC)c1` (stereo not given): the Potency entry was “inactive”.

With `O=C(CN(CC1CCCO1)C(=O)CNS(=O)(=O)c1ccc(F)cc1)NCc1ccco1` (stereo not given), the Potency result was “inactive”.

As for `O=S(=O)(/C=C/c1ccccc1)NCCc1ccccn1`, the Potency result was “inactive”. For `CCN1C(=O)[C@H]2[C@@H](c3ccccc3)N[C@]3(CCCN(Cc4ccc(C)cc4)C3=O)[C@H]2C1=O`, the Potency result was “inactive”. As for `O=C(NCCC1CCCCN1S(=O)(=O)c1ccc(Cl)cc1)C(=O)NCc1ccco1` (stereo not given), the Potency was 14.6 µM (active). To `CCc1ccccc1OCCSc1nc(-c2cccs2)nc2cc(=O)[nH]n12` belongs “inactive”; to `O=C(NC1CC(=O)N(c2ccc(Cl)cc2)C1)C1CCCC1` (stereo not given), “inactive”; to `O=C(NCCC1CCCCN1S(=O)(=O)c1cccs1)C(=O)Nc1ccc(F)cc1F` (stereo not given), 2.59 µM (active). `Cc1cc2nc(C(F)(F)F)cc(-c3cccs3)n2n1`: the Potency result is “inactive”. On to `Cc1cc(NC(=O)CCC(=O)N(CC(=O)NCC2CCCO2)c2ccccc2C)no1` (stereo not given), for which the Potency entry is “inactive”. For the compound `CC(=O)Oc1ccc(N(C(C)=O)S(=O)(=O)c2ccc3ccccc3c2)cc1Br`, the Potency result was “inactive”. For `COC(=O)c1ccc(CN2CCCC(C(=O)Nc3cccc(-n4cnnn4)c3)C2)cc1` (stereo not given) the value was 16.4 µM (active); for `CCOC(=O)CC1C(=O)NCCN1c1nc2c(C)cccn2c(=O)c1/C=C1\SC(=S)N(C(C)CC)C1=O` (stereo not given), 18.4 µM (active); for `COc1ccc(-c2nc3cnc(N(C)C)nc3n(Cc3cccs3)c2=O)cc1`, “inactive”. Regarding `Cc1ccccc1CN1CCN(CC(=O)NCc2ccccn2)C1=O`, the Potency result is “inactive”.

Take `COC(=O)/C(=C1\Oc2ccc(C(C)(C)C)cc2S1)C(F)(F)F`: the Potency result is “inactive”. `CCc1noc(C)c1C(=O)OCC(=O)c1ccc(NC(=O)CC(C)C)cc1`: the Potency is 25.9 µM (active). To `CCOC(=O)N1CCC(c2cc(=O)n(-c3ccccc3)[nH]2)CC1` belongs “inactive”. `CC(C)(C)c1csc(NC2=NS(=O)(=O)c3ccccc32)n1`: the Potency entry was “inactive”. Turning to `CC(C)CC(=O)c1c[nH]c(C(=O)NCc2ccccc2)c1`, the Potency result was “inactive”. To `Cc1nnc(SCC(N)=O)n1CC1CCCO1` (stereo not given) belongs “inactive”. As to `COc1ccc(NC(=O)/C(C#N)=C\c2cc(OC)c(OCc3ccc(C(=O)O)cc3)cc2Br)cc1`, the Potency entry was “inactive”. As for `COC(=O)C(C)n1cnc2c(nnn2-c2cccc(Cl)c2)c1=O` (stereo not given), the Potency entry is “inactive”. Regarding `COc1cccc(-n2cc3c(c2-c2ccccc2)c(=O)n(C)c(=O)n3C)c1`, the Potency was 11.6 µM (active). Take `CC1(C(=O)NS(=O)(=O)c2cccc(F)c2)CCN1C(=O)Cc1cc(F)ccc1F` (stereo not given): the Potency entry is “inactive”. Regarding `O=C(CSc1nnnn1C1CCCC1)Nc1ccc2c(c1)OCCO2`, the Potency result is “inactive”. For `CCN1C[C@@H]2[C@@H]3C(=O)N(Cc4ccccc4)C(=O)[C@@H]3[C@](C)(C1=O)N2C(=O)c1ccc(C(C)(C)C)cc1` the value was “inactive”; for `COCCCN1C(=O)C(CC(=O)NCc2cccs2)CC(C(=O)N2CCOCC2)=C1C` (stereo not given), “inactive”; for `COc1ccc(OCCCn2c(C)nc3cc(C)c(C)cc32)cc1`, 10.3 µM (active). `O=C(NNS(=O)(=O)c1ccc(F)cc1)C1CCCCC1`: the Potency entry was “inactive”. For the compound `COC(=O)c1sc2[nH]c(=S)n(N)c(=O)c2c1C`, the Potency result is “inactive”. Consider `CCOC(=O)c1c(NC(=O)CCl)sc(C(=O)N(CC)CC)c1C`, for which the Potency was 13 µM (active). With `CCOc1cc(/C=N/NC(=O)CN2CCCCC2)ccc1O`, the Potency entry was “inactive”. For the compound `O=S1(=O)CCN(C2CCCCCCCCCCC2)CC1`, the Potency was 20.6 µM (active). As for `CN1CCN(S(=O)(=O)c2cccc(C(=O)Nc3cccc(S(N)(=O)=O)c3)c2)CC1`, the Potency entry is “inactive”.

As for `COc1cccc(/C=C2/SC(=S)N(CC(=O)NC3C=CS(=O)(=O)C3)C2=O)c1` (stereo not given), the Potency result is “inactive”. To `CCCCN=C1N/C(=C\c2ccco2)C(=O)N1c1ccccc1` belongs 29.1 µM (active); to `Cc1cccc(NC(=O)c2cccnc2Cl)n1`, “inactive”; to `Cc1ccc(S(=O)(=O)N(C)c2ccc(OCC(=O)OCC(=O)N(CC#N)c3ccccc3)cc2)cc1`, “inactive”. Regarding `Cn1c(=O)[nH]c2c(c(C(=O)O)nn2C)c1=O`, the Potency result was “inactive”.

Regarding `COc1ccc(CC2(CO)CCN(Cc3cnn(C)c3)CC2)cc1`, the Potency entry is “inactive”. With `Cn1c(SCC(=O)N2CCOCC2)nnc1-c1ccc(NC(=O)c2ccccc2F)cc1`, the Potency entry was “inactive”. As to `Cc1cc(C(=O)COC(=O)CCCN2C(=O)c3ccccc3C2=O)c(C)n1C`, the Potency entry was “inactive”. With `Cc1ccc(CN2C(=O)SC(Nc3ccccc3)C2=O)cc1` (stereo not given), the Potency entry was “inactive”. To `COc1cccc(N(CC(=O)N2CCc3ccccc3C2)S(C)(=O)=O)c1` belongs “inactive”; to `CCCCn1c(N)c(N(CCC(C)C)C(=O)CC2OC(=O)c3ccccc32)c(=O)[nH]c1=O` (stereo not given), “inactive”.
